# Experiments:
# Test in all cases: DAPPL (digital affinity profiling via proximity ligation, sequencing); 10 mM Tris-HCl pH 7.5, 50 mM NaCl, 1 mM DTT, 4% glycerol, room temperature, 30 min; GST-TFs on glutathione beads, 16-mer random dsDNA library, 0.1% formaldehyde crosslink after washing; high values mean tight binding
# FEV = target: T1, FEV (Homo sapiens, UniProt Q99581 1-238); conditions: protein: recombinant; tags: N-terminal GST; dsDNA, one strand shown
# T1 sequence: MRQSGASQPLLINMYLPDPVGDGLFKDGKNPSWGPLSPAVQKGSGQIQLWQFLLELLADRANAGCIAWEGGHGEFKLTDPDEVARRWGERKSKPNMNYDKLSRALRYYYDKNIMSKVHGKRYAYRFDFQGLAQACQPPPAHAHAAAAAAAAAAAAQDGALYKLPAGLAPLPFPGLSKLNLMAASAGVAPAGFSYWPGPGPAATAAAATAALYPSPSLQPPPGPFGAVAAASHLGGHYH
# Procedure, shortened: (§1)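 Sequencing on an Illumina NextSeq500 followed washing, crosslinking with 0.1% formaldehyde, proximity ligation (BsaI/T4 ligase, 1 h, 37 °C) and PCR amplification of pools that had been incubated for 30 min at room temperature with 200 nmole of a random double-stranded 16-mer DNA library in Tris/NaCl/DTT/glycerol buffer. Each pool held DNA-barcoded human transcription factors, expressed in yeast as GST fusions and captured on glutathione beads, plus a tag-only sample. Binding signal is a hexamer's read frequency for a factor divided by its frequency in the tag-only sample.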
# ETV5 = ETV5 (Homo sapiens, UniProt P41161 1-510); conditions: protein: recombinant; tags: N-terminal GST; dsDNA, one strand shown
# Procedure, shortened: as §1
# HSF1 = HSF1 (Homo sapiens, UniProt Q00613 1-529); conditions: protein: recombinant; tags: N-terminal GST; chain copies: 3; dsDNA, one strand shown
# Procedure, shortened: as §1
# SPIC = target: T2, SPIC (Homo sapiens, UniProt Q8N5J4 1-248); conditions: protein: recombinant; tags: N-terminal GST; dsDNA, one strand shown
# T2 sequence: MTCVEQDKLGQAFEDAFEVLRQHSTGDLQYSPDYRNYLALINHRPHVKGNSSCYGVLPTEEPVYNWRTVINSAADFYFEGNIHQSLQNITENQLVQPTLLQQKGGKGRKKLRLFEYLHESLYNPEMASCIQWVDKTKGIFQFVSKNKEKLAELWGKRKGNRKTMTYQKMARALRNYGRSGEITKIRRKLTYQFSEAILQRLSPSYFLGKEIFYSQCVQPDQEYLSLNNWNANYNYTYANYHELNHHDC
# Procedure, shortened: as §1
# ELF4 = ELF4 (Homo sapiens, UniProt Q99607 1-663); conditions: protein: recombinant; tags: N-terminal GST; dsDNA, one strand shown
# Procedure, shortened: as §1
# ELK4 = target: T3, ELK4 (Homo sapiens, UniProt P28324-2 1-405); conditions: protein: recombinant; tags: N-terminal GST; dsDNA, one strand shown
# T3 sequence: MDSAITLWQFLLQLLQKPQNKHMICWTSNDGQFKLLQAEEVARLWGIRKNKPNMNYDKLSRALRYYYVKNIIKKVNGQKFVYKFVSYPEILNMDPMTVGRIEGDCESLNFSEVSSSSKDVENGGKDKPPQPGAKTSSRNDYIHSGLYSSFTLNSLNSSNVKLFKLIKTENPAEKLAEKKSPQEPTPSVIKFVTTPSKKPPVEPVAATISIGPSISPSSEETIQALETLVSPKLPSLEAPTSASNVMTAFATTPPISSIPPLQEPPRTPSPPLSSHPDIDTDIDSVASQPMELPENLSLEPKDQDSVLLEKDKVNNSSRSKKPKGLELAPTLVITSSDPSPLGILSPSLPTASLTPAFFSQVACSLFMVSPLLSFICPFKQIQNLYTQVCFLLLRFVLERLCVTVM
# Procedure, shortened: as §1
# ETV2 = target: T4, ETV2 (Homo sapiens, UniProt O00321 1-342); conditions: protein: recombinant; tags: N-terminal GST; dsDNA, one strand shown
# T4 sequence: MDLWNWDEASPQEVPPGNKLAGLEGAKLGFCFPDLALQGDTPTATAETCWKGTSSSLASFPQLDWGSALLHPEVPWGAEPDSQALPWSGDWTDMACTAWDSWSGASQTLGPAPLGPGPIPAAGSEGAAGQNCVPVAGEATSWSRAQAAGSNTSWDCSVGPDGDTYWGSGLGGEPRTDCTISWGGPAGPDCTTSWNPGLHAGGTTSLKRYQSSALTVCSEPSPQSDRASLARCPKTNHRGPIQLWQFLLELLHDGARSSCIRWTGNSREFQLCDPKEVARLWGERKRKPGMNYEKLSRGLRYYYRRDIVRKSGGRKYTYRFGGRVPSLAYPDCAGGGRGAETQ
# Procedure, shortened: as §1
# ELF3 = target: T5, ELF3 (Homo sapiens, UniProt P78545 1-371); conditions: protein: recombinant; tags: N-terminal GST; dsDNA, one strand shown
# T5 sequence: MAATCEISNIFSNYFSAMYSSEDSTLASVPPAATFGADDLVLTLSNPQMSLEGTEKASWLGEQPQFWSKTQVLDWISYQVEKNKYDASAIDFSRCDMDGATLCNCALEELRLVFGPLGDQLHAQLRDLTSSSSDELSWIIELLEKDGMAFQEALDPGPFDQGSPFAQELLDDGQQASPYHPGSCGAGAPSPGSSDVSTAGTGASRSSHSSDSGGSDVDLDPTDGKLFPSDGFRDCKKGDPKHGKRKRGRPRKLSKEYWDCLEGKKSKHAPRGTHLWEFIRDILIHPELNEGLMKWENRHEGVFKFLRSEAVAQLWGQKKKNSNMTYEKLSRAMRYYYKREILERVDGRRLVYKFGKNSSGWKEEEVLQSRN
# Procedure, shortened: as §1
# ETV1 = ETV1 (Homo sapiens, UniProt P50549 1-477); conditions: protein: recombinant; tags: N-terminal GST; dsDNA, one strand shown
# Procedure, shortened: as §1
# ERF = target: T6, ERF (Homo sapiens, UniProt P50548 1-548); conditions: protein: recombinant; tags: N-terminal GST; dsDNA, one strand shown
# T6 sequence: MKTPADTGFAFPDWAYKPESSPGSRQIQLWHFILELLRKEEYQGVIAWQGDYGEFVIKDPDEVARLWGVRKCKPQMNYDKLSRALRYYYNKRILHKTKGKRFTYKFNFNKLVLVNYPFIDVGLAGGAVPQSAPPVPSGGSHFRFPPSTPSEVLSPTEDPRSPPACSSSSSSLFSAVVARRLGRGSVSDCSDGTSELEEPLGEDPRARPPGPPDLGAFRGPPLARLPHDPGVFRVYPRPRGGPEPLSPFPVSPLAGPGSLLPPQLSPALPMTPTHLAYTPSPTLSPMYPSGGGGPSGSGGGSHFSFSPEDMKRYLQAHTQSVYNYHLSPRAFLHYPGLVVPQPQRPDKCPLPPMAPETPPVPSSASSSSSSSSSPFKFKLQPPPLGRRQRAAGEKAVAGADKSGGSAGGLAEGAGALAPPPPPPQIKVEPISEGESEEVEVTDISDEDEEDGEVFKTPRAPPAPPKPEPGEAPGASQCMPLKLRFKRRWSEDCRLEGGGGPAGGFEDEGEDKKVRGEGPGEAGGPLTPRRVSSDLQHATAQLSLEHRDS
# Procedure, shortened: as §1
# ETV3L = target: T7, ETV3L (Homo sapiens, UniProt Q6ZN32 1-361); conditions: protein: recombinant; tags: N-terminal GST; dsDNA, one strand shown
# T7 sequence: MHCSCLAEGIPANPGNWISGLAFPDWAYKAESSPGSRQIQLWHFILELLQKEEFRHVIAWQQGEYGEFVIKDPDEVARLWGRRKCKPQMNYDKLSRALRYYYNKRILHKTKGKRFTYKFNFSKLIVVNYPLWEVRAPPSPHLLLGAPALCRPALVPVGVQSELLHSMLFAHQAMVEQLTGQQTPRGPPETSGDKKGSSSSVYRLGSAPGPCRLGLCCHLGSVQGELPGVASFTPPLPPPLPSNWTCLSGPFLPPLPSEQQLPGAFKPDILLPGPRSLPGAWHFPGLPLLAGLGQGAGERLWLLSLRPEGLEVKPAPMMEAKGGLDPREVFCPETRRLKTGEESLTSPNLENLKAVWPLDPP
# Procedure, shortened: as §1
# ETS2 = target: T8, ETS2 (Homo sapiens, UniProt P15036 1-469); conditions: protein: recombinant; tags: N-terminal GST; dsDNA, one strand shown
# T8 sequence: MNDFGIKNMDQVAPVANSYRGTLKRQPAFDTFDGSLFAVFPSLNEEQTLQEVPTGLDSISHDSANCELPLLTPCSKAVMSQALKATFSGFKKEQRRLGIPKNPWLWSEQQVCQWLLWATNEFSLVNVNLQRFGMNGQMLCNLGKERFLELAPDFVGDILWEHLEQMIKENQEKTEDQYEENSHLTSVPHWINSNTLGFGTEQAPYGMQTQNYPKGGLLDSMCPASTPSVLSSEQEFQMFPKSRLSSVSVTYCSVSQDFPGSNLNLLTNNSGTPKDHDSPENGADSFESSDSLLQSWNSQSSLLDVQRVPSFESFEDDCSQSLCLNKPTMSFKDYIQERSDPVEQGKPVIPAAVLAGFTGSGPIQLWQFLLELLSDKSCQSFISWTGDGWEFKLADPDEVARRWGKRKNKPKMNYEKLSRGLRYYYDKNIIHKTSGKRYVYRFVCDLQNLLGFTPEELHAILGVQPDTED
# Procedure, shortened: as §1
# SPDEF = target: T9, SPDEF (Homo sapiens, UniProt O95238 1-335); conditions: protein: recombinant; tags: N-terminal GST; dsDNA, one strand shown
# T9 sequence: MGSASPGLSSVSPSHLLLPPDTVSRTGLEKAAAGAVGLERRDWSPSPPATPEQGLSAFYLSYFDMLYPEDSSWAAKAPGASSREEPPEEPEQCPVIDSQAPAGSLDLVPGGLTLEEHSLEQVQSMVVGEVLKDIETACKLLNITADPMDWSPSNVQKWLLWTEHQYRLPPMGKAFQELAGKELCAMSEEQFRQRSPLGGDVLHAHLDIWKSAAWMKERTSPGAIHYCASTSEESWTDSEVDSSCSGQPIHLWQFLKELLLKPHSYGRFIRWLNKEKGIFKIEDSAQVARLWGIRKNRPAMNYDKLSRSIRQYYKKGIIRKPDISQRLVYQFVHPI
# Procedure, shortened: as §1
# ETV7 = target: T10, ETV7 (Homo sapiens, UniProt Q9Y603 1-341); conditions: protein: recombinant; tags: N-terminal GST; dsDNA, one strand shown
# T10 sequence: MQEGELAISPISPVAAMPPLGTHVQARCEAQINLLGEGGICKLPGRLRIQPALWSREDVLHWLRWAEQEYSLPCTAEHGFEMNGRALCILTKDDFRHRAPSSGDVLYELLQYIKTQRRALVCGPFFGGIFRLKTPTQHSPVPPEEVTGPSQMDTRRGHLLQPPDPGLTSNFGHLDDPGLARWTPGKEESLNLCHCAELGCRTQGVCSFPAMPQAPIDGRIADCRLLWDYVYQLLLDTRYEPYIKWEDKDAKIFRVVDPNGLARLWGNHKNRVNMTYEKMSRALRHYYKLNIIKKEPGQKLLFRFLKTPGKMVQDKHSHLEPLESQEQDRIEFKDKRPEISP
# Procedure, shortened: as §1
# ELF5 = target: T11, ELF5 (Homo sapiens, UniProt Q9UKW6-2 1-255); conditions: protein: recombinant; tags: N-terminal GST; dsDNA, one strand shown
# T11 sequence: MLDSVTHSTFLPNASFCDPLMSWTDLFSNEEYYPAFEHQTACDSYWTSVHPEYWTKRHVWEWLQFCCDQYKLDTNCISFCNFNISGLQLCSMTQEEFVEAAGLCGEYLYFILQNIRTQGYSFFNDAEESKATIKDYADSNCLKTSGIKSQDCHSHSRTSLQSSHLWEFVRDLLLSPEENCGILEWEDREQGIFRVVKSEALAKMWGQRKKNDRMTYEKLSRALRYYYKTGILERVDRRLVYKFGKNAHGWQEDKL
# Procedure, shortened: as §1
# ETV3 = target: T12, ETV3 (Homo sapiens, UniProt P41162-2 1-143); conditions: protein: recombinant; tags: N-terminal GST; dsDNA, one strand shown
# T12 sequence: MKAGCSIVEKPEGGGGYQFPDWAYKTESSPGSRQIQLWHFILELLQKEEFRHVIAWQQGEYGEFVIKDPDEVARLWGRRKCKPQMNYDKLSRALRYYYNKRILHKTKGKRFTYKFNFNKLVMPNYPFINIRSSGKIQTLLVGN
# Procedure, shortened: as §1
# ETV6 = ETV6 (Homo sapiens, UniProt P41212 1-452); conditions: protein: recombinant; tags: N-terminal GST; dsDNA, one strand shown
# Procedure, shortened: as §1
# HSF1, sequence (Q00613 whole entry): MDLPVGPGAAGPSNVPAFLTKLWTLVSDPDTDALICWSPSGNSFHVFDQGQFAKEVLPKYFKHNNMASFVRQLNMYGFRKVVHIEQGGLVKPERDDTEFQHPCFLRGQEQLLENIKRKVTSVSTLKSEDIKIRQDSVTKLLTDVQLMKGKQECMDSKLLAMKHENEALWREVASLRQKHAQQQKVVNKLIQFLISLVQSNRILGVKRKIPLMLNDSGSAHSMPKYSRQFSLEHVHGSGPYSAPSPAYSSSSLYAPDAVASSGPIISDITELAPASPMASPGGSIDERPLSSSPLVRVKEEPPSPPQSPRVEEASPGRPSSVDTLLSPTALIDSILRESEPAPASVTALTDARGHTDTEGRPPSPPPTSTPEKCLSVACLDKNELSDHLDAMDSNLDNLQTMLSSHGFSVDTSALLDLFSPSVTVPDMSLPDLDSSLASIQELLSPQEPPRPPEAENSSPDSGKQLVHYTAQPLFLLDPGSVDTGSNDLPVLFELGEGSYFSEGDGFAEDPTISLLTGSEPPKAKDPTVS
# ELF4, sequence (Q99607 whole entry): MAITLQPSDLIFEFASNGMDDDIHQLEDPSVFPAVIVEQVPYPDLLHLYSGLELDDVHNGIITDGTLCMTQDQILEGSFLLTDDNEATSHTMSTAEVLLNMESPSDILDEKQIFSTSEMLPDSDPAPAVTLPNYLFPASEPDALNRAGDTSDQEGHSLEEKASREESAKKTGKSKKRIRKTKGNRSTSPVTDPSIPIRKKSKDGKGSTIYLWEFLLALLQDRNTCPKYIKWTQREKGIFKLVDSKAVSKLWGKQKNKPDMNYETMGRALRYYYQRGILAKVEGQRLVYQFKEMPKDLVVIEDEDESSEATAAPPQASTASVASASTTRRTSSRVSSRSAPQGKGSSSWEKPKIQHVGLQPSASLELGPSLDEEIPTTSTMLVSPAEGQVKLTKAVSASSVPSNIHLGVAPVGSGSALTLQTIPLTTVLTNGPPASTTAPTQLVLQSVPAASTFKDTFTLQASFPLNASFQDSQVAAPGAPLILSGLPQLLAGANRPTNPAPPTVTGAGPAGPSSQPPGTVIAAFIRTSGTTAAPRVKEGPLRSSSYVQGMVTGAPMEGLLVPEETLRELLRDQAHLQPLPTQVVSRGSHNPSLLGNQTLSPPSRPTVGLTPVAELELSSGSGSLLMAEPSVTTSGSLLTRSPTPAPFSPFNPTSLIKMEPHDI
# ETV1, sequence (P50549 whole entry): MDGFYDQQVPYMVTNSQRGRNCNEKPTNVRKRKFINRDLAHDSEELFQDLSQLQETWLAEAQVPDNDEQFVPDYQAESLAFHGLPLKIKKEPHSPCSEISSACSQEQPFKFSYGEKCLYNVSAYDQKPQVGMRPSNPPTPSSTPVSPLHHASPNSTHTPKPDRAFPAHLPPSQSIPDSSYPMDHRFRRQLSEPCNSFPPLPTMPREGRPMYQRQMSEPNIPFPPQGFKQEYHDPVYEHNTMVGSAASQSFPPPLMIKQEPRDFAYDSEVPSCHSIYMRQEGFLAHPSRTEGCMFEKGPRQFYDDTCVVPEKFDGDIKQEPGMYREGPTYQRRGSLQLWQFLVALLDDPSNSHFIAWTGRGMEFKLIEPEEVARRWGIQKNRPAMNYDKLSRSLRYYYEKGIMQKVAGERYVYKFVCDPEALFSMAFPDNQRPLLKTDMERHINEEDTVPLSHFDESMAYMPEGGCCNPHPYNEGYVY
# ETV6, sequence (P41212 whole entry): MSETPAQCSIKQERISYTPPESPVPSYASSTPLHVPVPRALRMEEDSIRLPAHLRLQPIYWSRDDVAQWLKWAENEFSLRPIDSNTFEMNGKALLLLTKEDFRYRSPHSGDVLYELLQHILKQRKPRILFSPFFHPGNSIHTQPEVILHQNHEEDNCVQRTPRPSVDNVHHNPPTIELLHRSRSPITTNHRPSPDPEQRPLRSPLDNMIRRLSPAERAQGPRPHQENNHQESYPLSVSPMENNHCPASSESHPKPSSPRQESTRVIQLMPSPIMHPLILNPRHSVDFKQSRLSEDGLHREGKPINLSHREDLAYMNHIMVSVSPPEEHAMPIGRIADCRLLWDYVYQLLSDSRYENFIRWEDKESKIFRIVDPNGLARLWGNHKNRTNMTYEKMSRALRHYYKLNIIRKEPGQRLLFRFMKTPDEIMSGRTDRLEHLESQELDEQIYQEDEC
# ETV5, sequence (P41161 whole entry): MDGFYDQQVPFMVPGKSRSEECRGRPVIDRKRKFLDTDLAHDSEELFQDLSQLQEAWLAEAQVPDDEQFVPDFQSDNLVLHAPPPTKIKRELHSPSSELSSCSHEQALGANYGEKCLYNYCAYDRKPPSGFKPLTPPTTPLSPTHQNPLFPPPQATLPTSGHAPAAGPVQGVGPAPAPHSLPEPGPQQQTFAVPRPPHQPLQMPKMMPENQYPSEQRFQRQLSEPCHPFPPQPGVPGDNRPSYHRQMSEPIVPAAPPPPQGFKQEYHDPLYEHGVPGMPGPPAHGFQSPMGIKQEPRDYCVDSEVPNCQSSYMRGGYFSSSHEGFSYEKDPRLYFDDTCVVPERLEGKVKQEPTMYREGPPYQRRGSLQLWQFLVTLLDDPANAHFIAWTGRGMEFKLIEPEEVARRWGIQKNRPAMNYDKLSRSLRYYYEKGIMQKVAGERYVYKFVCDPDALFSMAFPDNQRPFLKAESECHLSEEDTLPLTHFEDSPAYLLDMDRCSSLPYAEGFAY
sequence,measurement,setting,value
GAAACT,binding signal,FEV,"1.29 fold enrichment (6-mer frequency, TF over GST control)"
same,binding signal,ETV5,"1.28 fold enrichment (6-mer frequency, TF over GST control)"
same,binding signal,HSF1,"1.32 fold enrichment (6-mer frequency, TF over GST control)"
same,binding signal,SPIC,"1.25 fold enrichment (6-mer frequency, TF over GST control)"
same,binding signal,ELF4,"1.24 fold enrichment (6-mer frequency, TF over GST control)"
same,binding signal,ELK4,"1.14 fold enrichment (6-mer frequency, TF over GST control)"
same,binding signal,ETV2,"1.12 fold enrichment (6-mer frequency, TF over GST control)"
same,binding signal,ELF3,"1.19 fold enrichment (6-mer frequency, TF over GST control)"
same,binding signal,ETV1,"1.27 fold enrichment (6-mer frequency, TF over GST control)"
same,binding signal,ERF,"1.03 fold enrichment (6-mer frequency, TF over GST control)"
same,binding signal,ETV3L,"1.22 fold enrichment (6-mer frequency, TF over GST control)"
same,binding signal,ETS2,"1.22 fold enrichment (6-mer frequency, TF over GST control)"
same,binding signal,SPDEF,"1.13 fold enrichment (6-mer frequency, TF over GST control)"
same,binding signal,ETV7,"1.31 fold enrichment (6-mer frequency, TF over GST control)"
same,binding signal,ELF5,"1.28 fold enrichment (6-mer frequency, TF over GST control)"
same,binding signal,ETV3,"1.16 fold enrichment (6-mer frequency, TF over GST control)"
same,binding signal,ETV6,"1.2 fold enrichment (6-mer frequency, TF over GST control)"

# Source: paper PMC7862700, “An all-to-all approach to the identification of sequence-specific readers for epigenetic DNA modifications on cytosine”
